VACV mCherry inh = vaccinia inhibition (mCherry reporter); Vaccinia virus mCherry reporter infection, fluorescence; Potency, µM (titrated, usually from 36.5 µM), without a hit: top-dose activity change, negative = inhibition, usual class: inhibitors; actives 0.63% (n = 310,000); AID 720579; calls by dose curve; tested in A549 cells; further: nearly all actives have a fitted effect of over 35% in size
Vaccinia Venus = inhibitors of vaccinia virus (Venus reporter). Vaccinia virus Venus reporter expression, fluorescence. Potency, µM (titrated, usually from 36.5 µM), inactives show at the top dose activity change, negative = inhibition, actives largely listed as inhibitors. actives 0.46% (n = 330,000); calls by dose curve; tested in A549 cells; further: nearly all actives have a fitted effect of over 30% in size
AmpC no deterg = inhibitors of E. coli AmpC beta-lactamase without detergent. actives 0.52% (n = 330,000). AmpC nitrocefin hydrolysis, absorbance 480 nm, 0.0001% Triton. Potency, µM (doses to about 57.1 µM), inactives show at the top dose activity change, negative = inhibition, most hits filed as inhibitors. P00811;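 further: plate controls were no compound for no effect and no enzyme for full effect; nearly all actives have a fitted effect of over 20% in size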
Target sequence (P00811 whole entry, looked up): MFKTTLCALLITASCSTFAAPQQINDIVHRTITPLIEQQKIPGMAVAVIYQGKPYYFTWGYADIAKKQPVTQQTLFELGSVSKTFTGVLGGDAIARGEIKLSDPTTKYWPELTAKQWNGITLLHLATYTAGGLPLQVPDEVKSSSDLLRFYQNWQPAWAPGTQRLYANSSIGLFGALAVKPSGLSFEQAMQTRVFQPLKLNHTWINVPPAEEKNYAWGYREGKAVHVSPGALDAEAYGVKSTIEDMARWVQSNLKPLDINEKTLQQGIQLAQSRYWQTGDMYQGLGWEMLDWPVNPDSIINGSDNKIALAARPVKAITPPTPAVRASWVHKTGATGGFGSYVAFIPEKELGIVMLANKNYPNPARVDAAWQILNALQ
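20 mM phosphate pH 7.0 + 0.01% (detergent screen) or 0.0001% Triton X-100; 5.3 nM AmpC reagent; cpd preinc 15 min RT; nitrocefin (800 uM stock) to start; A480 q20 s × 4 min; Activity was normalised to no-enzyme and no-compound control wells.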
AmpC detergent = inhibitors of E. coli AmpC beta-lactamase with detergent | AID 485294 | AmpC hydrolysis of nitrocefin, absorbance 480 nm, 0.01% Triton | actives 0.041% (n = 370,000) | Potency, µM (top dose mostly 114 µM), for inactives: top-dose activity change, negative = inhibition, hits mostly inhibitors;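 further: 0% = no-compound wells and -100% = no-enzyme wells; nearly all actives have a fitted effect of over 25% in size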
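AmpC (5.3 nM in the dispensed reagent) in 20 mM phosphate pH 7.0 with 0.01% (detergent screen) or 0.0001% Triton X-100 was preincubated with compounds for 15 min at room temperature. Nitrocefin was then added from an 800 uM solution, and hydrolysis was followed at 480 nm.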
Active calls of the source: *; i = inactive; ? = inconclusive; . = no result shown; [ ] = dose if it differs, or a comment. Rows were chosen to be rich in hits. Some 1.1% of all compounds tested hit in one or more screens of this group. Unless noted, the call rests on the fitted dose curve; in most records, active means well fitted curve in the direction sought with a large enough effect; inconclusive means small, poorly fitted or top-dose-only effect, or another doubt; inactive means no such curve, though single readings can be large; an effect the other way counts as inactive or inconclusive. Unless noted, on the % scale 0 is the no-effect control and ±100 the full control effect; potency means the concentration at half of the fitted maximal effect.

SMILES | VACV mCherry inh | Vaccinia Venus | AmpC no deterg | AmpC detergent
Nc1nnc(CCCCc2cccs2)o1 | i | 10µM* | -7.8% | -5.4%
Cc1ccc(-c2nnc3c(C(F)(F)F)nc4ccccc4n23)cc1 | 0.4% | -7.0% | 0.141µM* | ?
CCCS(=O)(=O)NCc1c(C)ncc2c1CCN(C(=O)c1c(F)ccc(F)c1F)C2 | -1.2% | 7.1% | . | .
NC(=S)N=Nc1c(O)n(Cc2ccc(F)cc2)c2ccccc12 | . | . | -22.4% | -13.0%
CC(NC(=O)c1cccnc1)c1nnc2n1CCN(Cc1ccc(F)cc1F)CC2 (stereo not drawn) | -7.0% | -2.4% | . | .
Oc1cccc(Nc2nc(-c3ccccc3Cl)nc3ccccc23)c1 | 10µM* | -20.2% | -33.2% | -3.5%
O=C(NCC1(N2CCCCC2)CCCC1)c1cnn(-c2nccc(-c3cccs3)n2)c1C1CC1 | -1.2% | 10.4% | . | .
S=c1[nH]nc(-c2cc(-c3ccccc3)n[nH]2)n1/N=C/c1ccccc1 | i[7.34 µM] | -13.0%[7.34 µM] | -54.3% | -10.8%
Cc1ccc2nc(NS(=O)(=O)c3ccc(Cl)cc3)c(Nc3ccc(C(=O)O)cc3)nc2c1 | -4.6% | 12.8% | . | 12.5%
CCCOc1ccc(C(F)(F)F)cc1NC(=O)c1cc(C)on1 | . | . | -5.9% | 4.9%
CN(Cc1ccco1)C(=O)C1CCN(c2nnc(-n3cccc3)s2)CC1 | . | . | 47.4% | ?
COc1ccc(-c2nc(CN3CCN(c4cc(C)nc(C)c4)CC3)c(C)o2)c2ccccc12 | ? | 11.2µM* | -6.7% | -1.9%
O=C(NCc1ccco1)C1CCN(c2nnc(-n3cccc3)s2)CC1 | i | -4.5% | 0.794µM* | 3.9%
CCCOc1ccccc1NC(=O)CC1Nc2ccccc2NC1=O (stereo not drawn) | . | . | 17.8µM* | -9.3%
CCn1c(=S)sc2c(=O)n(CC(=O)Nc3ccc(OC)c(Cl)c3)c(C)nc21 | -1.7% | -9.5% | 6.31µM* | -8.2%
Cc1ncc(N=Nc2ccc(F)cc2)c(-c2ccc(Cl)cc2)n1 | . | -7.4% | 0.398µM* | 1.2%
CS(=O)(=O)Nc1ccccc1C(=O)Nc1cc(Cl)cc(Cl)c1 | 7.94µM* | 11.2µM* | -23.3% | -2.3%
Cc1ccc(-c2ccnc(-n3ncc(C(=O)NC[C@@H]4CCCN5CCCC[C@H]45)c3C3CC3)n2)o1 | i | -9.5% | . | .
Cc1nnc(SCc2nnc(-c3ccccc3Br)o2)n1-c1ccccc1 | -1.3% | -4.6% | 5.62µM* | ?
COc1cc(CNCCc2ccccc2)cc(Cl)c1OCc1ccccc1 | 10µM* | ? | 19.9% | 2.1%
Cc1ccc(/C=N/Nc2nncn2N)cc1 | 10µM* | 10µM* | -15.0% | -4.0%
CCOC(=O)N=Nc1c2ccccc2c2nc3no[nH]c3nc12 | 0.501µM* | 0.501µM* | -12.7% | 3.2%
CC1CCc2[nH]c3ccc(C(=O)N(C)CC(=O)Nc4ccccc4Br)cc3c2C1 (stereo not drawn) | ? | -26.4% | 28.2µM* | -0.5%
Cc1cc(=O)n(CCc2ccccc2)c(O)c1C#N | . | -5.4% | 2.51µM* | -3.3%
Cc1ccc(S(=O)(=O)Nc2ccc(NC(=O)Nc3cccc(C(F)(F)F)c3)cc2)cc1 | 11.2µM* | ? | -15.0% | 1.8%
SMILES | VACV mCherry inh | Vaccinia Venus | AmpC no deterg | AmpC detergent
COc1ccc2c(c1)-c1nc(-n3ncc(C(=O)NCc4cccnc4)c3C3CC3)ncc1CC2 | ? | -18.0% | . | .
Cn1c(SCc2ccccc2)nnc1C1CCCN(Cc2cccc3ncccc23)C1 (stereo not drawn) | -8.7% | -6.6% | . | .
COc1cc(-c2coc3c(C(=O)NCc4ccc(OC)c(OC)c4)cccc23)ccc1O | 15.8µM* | ? | . | .
Cc1ccc(C2(C)NC(=O)N(CC(=O)c3ccc(Cl)s3)C2=O)cc1 (stereo not drawn) | i | -7.4% | 28.2µM* | -9.2%
COc1ccc2ccccc2c1CN1CCc2nnc(CNC(=O)c3cccc(F)c3)n2CC1 | i | 0.0% | . | .
COc1cc(Nc2c3ccccc3nc3ccccc23)cc(OC)c1OC | ? | ? | 8.4% | -0.2%
CCn1c(-c2ccccc2F)nc2cc(C(=O)NCC3CCOCC3)cc(NC(C)=O)c21 | -11.7% | -2.4% | . | .
CCN(Cc1ccncc1)Cc1ccc2c(c1)CN(C(=O)c1cccc(-n3nc(C)cc3C)c1)CCO2 | -10.9% | -2.4% | . | .
O=C(OCc1ccccc1)c1ccc(NCc2cc(O)ccc2O)cc1 | 10µM* | ? | . | .
Cc1oc(-c2ccccc2NC(=O)C2CCC2)nc1CNC(=O)c1c(F)ccc(F)c1F | -11.2% | 9.5% | . | .
COC(=O)c1ccccc1-c1cc(C)cc2c1OC(CNC(=O)c1cc(C)n(C)n1)C2 (stereo not drawn) | i | -10.2% | . | .
Cc1nc(C(C)NC2CCN(c3cccc(NC(=O)c4ccncc4)c3)CC2)cs1 (stereo not drawn) | -9.8% | -5.8% | . | .
CSc1nsc(SCc2cnc(C)nc2N)n1 | 22.4µM* | ? | -19.2% | ?
Cc1ccc(/C=C/C2=Cc3c(sc(NC(=O)CSc4n[nH]c(N)n4)c3C#N)C(C)(C)C2)o1 | . | . | 12.6µM* | -7.2%
CN(Cc1cnc2nc(N)nc(N)c2n1)c1ccc(C(=O)NC(CCC(=O)O)C(=O)O)cc1 (stereo not drawn) | 11.2µM* | ? | . | .
CNC(=O)c1cc(-c2cccs2)on1 | -26.5% | ? | . | .
CC(C)[C@H]1COCCS(=O)(=O)N1Cc1cccc(Cl)c1 | -14.5% | -24.1% | 1.5% | -9.5%
CC(C)(C)N(Cc1ccc2c(c1)OCO2)C(=O)/C=C\S(=O)c1ccccc1 (stereo not drawn) | 8.91µM* | 14.1µM* | . | .
CC(C)(C)c1cc(CCC(=O)NN)cc(C(C)(C)C)c1O | 2.3% | -11.6% | -6.1% | -0.2%
O=C(NCc1ccncc1)c1cnn(-c2nccc(-c3cc4ccccc4o3)n2)c1C1CC1 | -16.6% | -11.4% | . | .
CNc1ccccc1C(=O)OC(C)C(=O)Nc1ccc(Cl)cn1 (stereo not drawn) | ? | 10µM* | -30.0% | ?
O=C1CC(NS(=O)(=O)c2cccs2)CN1c1ccc(F)cc1 (stereo not drawn) | -10.7% | -5.6% | 31.6µM* | ?
Cc1nn(C)c(C)c1S(=O)(=O)NC1CCCC1 | . | -13.5% | -13.1% | -10.9%
COc1ccc2cc(CNC3CCS(=O)(=O)C3)c(-c3ccc(OC)c(OC)c3)nc2c1 (stereo not drawn) | -8.1% | 4.7% | . | .
CC(=O)N(Cc1ccc2c(c1)OCO2)Cc1cc2ccc(C)cc2nc1-c1cccc(C)c1 | -11.6% | 27.1% | . | .
SMILES | VACV mCherry inh | Vaccinia Venus | AmpC no deterg | AmpC detergent
O=C1NC(=O)C2(CCc3ccccc32)N1 (stereo not drawn) | . | -4.8% | -16.5% | -12.3%
COC(=O)C1CCCCN1Cc1ccc2c(c1)CN(C(=O)c1ccc(C)s1)CCO2 (stereo not drawn) | -4.5% | 3.8% | . | .
COc1ccc(F)c(CN2CCOc3ccc(CN4CCCCC4CO)cc3C2)c1 (stereo not drawn) | -14.7% | -8.0% | . | .
O=C1C=CC2C3C(=O)N(c4ccccc4)C(=O)C3C1N2Cc1ccccc1 (stereo not drawn) | 28.2µM* | ? | . | .
O=C(/C=C/c1ccc([N+](=O)[O-])s1)N1CCN(c2ccccc2)CC1 | . | . | -7.7% | -1.9%
N#Cc1ccc2c(c1)C[C@]1(c3ccsc3)Oc3c(c(=O)oc4ccccc34)C2O1 | . | . | 5.01µM* | -2.9%[22.9 µM]
C=CCN(c1ccccc1)S(=O)(=O)c1cccc(C(=O)Nc2nc3ccccc3[nH]2)c1 | -6.1% | -23.5% | 10µM* | -12.1%

Screening data: PubChem BioAssay, National Center for Advancing Translational Sciences (NCATS)
